Only some compounds are listed: those with a hit (about 19% of all), similar ones and a draw of the others.
HT1080NT lethal = qHTS for induction of synthetic lethality in tumor cells producing 2HG: qHTS for the HT-1080-NT fibrosarcoma cell line; Potency, µM (series often up to 46.1 µM), for the others: top-dose activity, negative = less viability, most hits filed as cytotoxic; HT-1080-NT fibrosarcoma viability, CellTiter-Glo ATP luminescence, 48 h; actives 1.6% (n = 360,000);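 also: NT is the 2HG producing partner of a matched IDH1 knockdown line; potency is read from the fitted curve at half-maximal effect; 0% = DMSO-treated cells and -100% = media-only wells without cells; nearly all actives have a fitted effect of over 55% in size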
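Viability by CellTiter-Glo luminescence after 48 h compound exposure at 37C of HT-1080-NT cells (750/well, RPMI, 5% FBS). % activity scaled between DMSO wells and medium-only wells, then curve-fitted and categorized by curve class.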
IL-1B inflam inh = qHTS for Inhibitors of Inflammasome Signaling: IL-1-beta AlphaLISA Primary Screen | THP-1 LPS/ATP IL-1B secretion, AlphaLISA, 16 h; hits give low values | activity change, % at 57.5 µM | actives 4.7% (n = 360,000) | AID 743279, 2014; in the data active = activity change below about -50%; inconclusive = mostly about -30% to -49%
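Secreted IL-1B measured by AlphaLISA bead assay after 16 h compound exposure of THP-1 cells; compounds (final up to 57.5 uM) added 1 h before LPS (250 ng/mL) and ATP (1.25 mM) stimulation; lower signal means less secretion.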
TDP1 cell CPT = qHTS for Inhibitors of human tyrosyl-DNA phosphodiesterase 1 (TDP1): qHTS in cells in presence of CPT; actives 12% (n = 420,000); Potency, µM (titrated, usually from 46.2 µM), without a hit: at the highest dose activity change, negative = growth inhibition, actives largely listed as inhibitors; chicken DT40 Tdp1-/-;hTDP1 cells + 20 nM CPT, ATP luminescence, 48 h; also: potency is read from the fitted curve at half-maximal effect; nearly all actives have a fitted effect of over 55% in size
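Chicken DT40 Tdp1-/- cells complemented with human TDP1, 400 cells/well, exposed to compounds plus 20 nM camptothecin for at least 48 h at 37 C; viability read as ATP content by CellTiter-Glo luminescence.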
ELG1 repair inh = qHTS screen for small molecules that inhibit ELG1-dependent DNA repair in human embryonic kidney (HEK293T) cells expressing luciferase-tagged ELG1; HEK293T ELG1-luciferase reporter, luminescence, 16 h; DNA damage induced by 5-fluorouridine; actives 2.3% (n = 330,000); Potency, µM (doses to about 46.1 µM), for the others: at the highest dose activity change, negative = inhibition, hits mostly inhibitors; also: potency is read from the fitted curve at half-maximal effect; nearly all actives have a fitted effect of over 55% in size
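Overnight (16 hr) co-exposure of 2,000 cells/well to 5-fluorouridine and compound at 37 °C preceded detection. Luciferase was quantified via ONE-Glo luminescence; loss of signal denotes inhibition.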
HT1080 IDH1KD tx = qHTS for induction of synthetic lethality in tumor cells producing 2HG: qHTS for the HT-1080-IDH1KD cell line; HT-1080 IDH1 knockdown viability, ATP luminescence, 48 h; actives 2% (n = 360,000); Potency, µM (series often up to 46.1 µM), inactives show at the top dose activity, negative = toxicity, usual class: cytotoxic;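 also: potency is read from the fitted curve at half-maximal effect; 0% = DMSO wells and -100% = cell-free medium wells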
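IDH1KD HT-1080 cells, 750/well, RPMI + 5% FBS; compound pinned after 2 h settling; 48 h, 37 °C; CellTiter-Glo luminescence; % activity normalised to DMSO and no-cell wells; curves fitted, classed by r2 and efficacy.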
DT40 TDP1 no CPT = qHTS for Inhibitors of human tyrosyl-DNA phosphodiesterase 1 (TDP1): qHTS in cells in absence of CPT; Potency, µM (doses to about 46.2 µM), without a hit: top-dose activity change, negative = growth inhibition, usual class: inhibitors; actives 15% (n = 420,000); DT40 Tdp1-/- hTDP1 cells, no CPT, ATP luminescence, 48 h; AID 686978, 2013; also: potency is read from the fitted curve at half-maximal effect; nearly all actives have a fitted effect of over 55% in size
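Growth kinetics read by CellTiter-Glo luminescence after ≥48 hr at 37 °C. Cells: DT40 Tdp1-/- stably carrying human TDP1, 400 per well, compound exposure in the absence of CPT (DMSO vehicle).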
The depositor's hits bear a star; ? = inconclusive; . = no result given; [ ] = another dose, or the depositor's remark. Unless noted, calls follow the shape of the dose curve; as a rule, active = well fitted curve in the direction sought with a large enough effect; inconclusive = small, poorly fitted or top-dose-only effect, or another doubt; inactive = no such curve, though single readings can be large; an effect the other way counts as inactive or inconclusive. Unless noted, % is scaled to controls: 0 for no effect and ±100 for the full control effect.

SMILES	HT1080NT lethal	IL-1B inflam inh	TDP1 cell CPT	ELG1 repair inh	HT1080 IDH1KD tx	DT40 TDP1 no CPT
c1ccc(-c2ccc(N3CCCC4(CCNCC4)C3)cc2)cc1	.	.	5.8µM*	.	.	2.6µM*
COc1ccc(OC)c(-c2nnc(SCC(=O)N3CCCC3)o2)c1	1%	5	8%	7%	-4%	-13%
CCOc1cc(C)nc(NCc2ccccc2)n1	-29%	16	23µM*	20%	?	21µM*
NC(=O)c1c(N)[nH]c(C(=O)c2ccccc2)c1-c1ccccc1Br	21%	26	?	.	12%	18µM*
CNc1c2cccc(C)c2nc2c(C(=O)NCCN(C)C)cccc12	?	-117*	0.18µM*	.	7.3µM*	0.18µM*
CN(Cc1cccs1)C(=O)c1ccc(S(=O)(=O)N2CCCCC2)cc1	24%	0	?	-9%	-5%	?
COCCN1C[C@@H](CO)O[C@@H](n2cnc3c(N4CCCC4)ncnc32)C1	?	-13	1%	.	13%	5%
O=C(Cn1c2c(sc1=O)C1c3ccccc3OCC1CS2)Nc1ccc(Cl)c(Cl)c1 (centres undefined)	-18%	?	9.2µM*	0%	-15%	16µM*
O=C1CCCC2=C1C(c1cccc(Br)c1)n1nc(-c3ccco3)nc1N2 (centres undefined)	11%	-94*	?	.	3%	?
NC1=NC(c2cccc(Cl)c2)n2c(nc3ccccc32)N1 (centres undefined)	.	.	3%	.	.	-21%
Cc1ccc(NC(=O)N2CCN(c3nnc(C)c4c(C)n(-c5ccccc5)nc34)CC2)c(Cl)c1	.	.	-15%	.	.	-21%
CC(C)CN1C(=O)CSCC1(C)C(=O)Nc1ccc2c(c1)OCCO2 (centres undefined)	2%	-16	-24%	.	17%	-19%
CCc1ccc(-c2cc(C)no2)cc1S(=O)(=O)N1CCN(c2ccccc2F)CC1	-1%	7	?	?	2%	-10%
CCC1(C)Cc2ccccc2-c2nc3n(c(=O)c21)CC(C(=O)O)S3 (centres undefined)	5%	-3	3%	5%	5%	8%
C#CCOCCOCCOCCNc1nc(N2CCN(C(=O)[C@H](CCC(=O)O)n3cc([C@@H](N)CCCCN)nn3)CC2)nc(N2CCN(C(=O)[C@H](CCCCN)n3cc([C@@H](N)CC(N)=O)nn3)CC2)n1	?	18	8%	13%	19%	2%
O=S1(=O)C=C(Sc2nc3ccccc3s2)c2ccccc21	2.3µM*	-66*	0.82µM*	?	2.6µM*	0.65µM*
Cc1cc(NC(=O)CSc2nc(C3CC3)nc3sc(C)c(C)c23)no1	?	37	8.2µM*	?	-11%[9.24 µM]	8.2µM*
CC(=O)c1cccc(N(CC(=O)NC2CCCCC2)C(=O)Cn2nnc(-c3ccccc3)n2)c1	-7%	8	-4%	-13%	-5%	-27%
C[C@@H](c1ccccc1)N1C[C@H](COCc2ccccc2)Oc2cc(N3CC[C@@H](O)C3)ccc2S1(=O)=O	?	19	?	.	-29%	?
COCCNC(=S)N1CCN(c2ccc(Cl)cc2)CC1	-2%	-9	-26%	-16%	0%	-40%
CCN1C(=NCCc2cccs2)N[C@@H](c2cccs2)C(C(=O)OC)=C1C	?	-13	6.5µM*	-4%	-5%	21µM*

Compound activity: PubChem, National Center for Advancing Translational Sciences (NCATS)
